Records with an inconclusive call do not appear. Entries that show only a call come without a potency. Values without a mark were called inactive. Active and inactive are the calls of the source. Calls come from the whole dose curve.
Test: qHTS assay to identify small molecule agonists of the hypoxia (HIF-1) signaling pathway - cell viability counter screen (AID 1224844); note: nearly all actives have a fitted effect of over 50% in size
Conditions: HRE-bla ME-180 viability, CellTiter-Glo luminescence, 17 h; series mostly up to 76.8 µM
In short: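 Multiplexed with the HRE beta-lactamase assay, this viability read used CellTiter-Glo luminescence (30 min, RT) on HRE-bla ME-180 cells treated 17 hrs with compounds in 0.5% dialyzed FBS medium.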
Potency is the fitted concentration of half-maximal effect.

**Q.** For `O=C1c2ccccc2C(=O)c2ccccc21`, which activity change, negative = cytotoxicity is on record?
**A.** -0.0454% [at 15.8 µM]

**Q.** For `Clc1ccccc1N1CCNCC1`, which Potency is on record?
**A.** inactive

**Q.** With `CC(C)(C)NCC(O)c1cc(Cl)c(N)c(Cl)c1` (stereo not drawn) as the compound, how does the Potency read?
**A.** inactive

**Q.** Which Potency does the source give for `Nc1ccccc1Cl` here?
**A.** inactive

**Q.** For `Nc1cc(Cl)ccc1O`, which Potency is on record?
**A.** inactive

**Q.** For `COc1ncc(F)c2nc(S(=O)(=O)Nc3c(F)cccc3F)nn12`, which Potency is on record?
**A.** inactive

**Q.** With `CN(N=O)C(N)=O` as the compound, how does the Potency read?
**A.** inactive

**Q.** Which Potency does the source give for `CCCCCCBr` here?
**A.** inactive

**Q.** For `ClC(Cl)Br`, which Potency is on record?
**A.** inactive

**Q.** With `CC(C)CC#N` as the compound, how does the Potency read?
**A.** inactive

**Q.** With `N#CC(O)c1ccccc1` (stereo not drawn) as the compound, how does the Potency read?
**A.** inactive

**Q.** Which Potency does the source give for `COC(=O)C(c1ccccc1)C1CCCCN1` (stereo not drawn) here?
**A.** inactive

**Q.** With `COc1ccc2c(c1OC)CN1CCc3cc4c(cc3C1C2)OCO4` (stereo not drawn) as the compound, how does the Potency read?
**A.** inactive

**Q.** Which Potency does the source give for `C=C(C)CN(CC)c1c([N+](=O)[O-])cc(C(F)(F)F)cc1[N+](=O)[O-]` here?
**A.** inactive

**Q.** Which Potency does the source give for `Nc1c(Br)cc([N+](=O)[O-])cc1[N+](=O)[O-]` here?
**A.** inactive

**Q.** For `CNCC(=O)c1ccc(O)c(O)c1`, which Potency is on record?
**A.** inactive

**Q.** For `CS(=O)(=O)c1cc(C(F)(F)F)ccc1C(=O)c1cnoc1C1CC1`, which Potency is on record?
**A.** inactive

**Q.** With `COC(=O)C(C)Oc1ccc(Oc2ccc(Cl)cc2Cl)cc1` (stereo not drawn) as the compound, how does the Potency read?
**A.** inactive

**Q.** For `Nc1cnn(-c2ccccc2)c(=O)c1Cl`, which Potency is on record?
**A.** inactive

**Q.** For `CCCSC(=O)N(CCC)CCC`, which Potency is on record?
**A.** inactive

**Q.** With `CC(C(=O)c1ccccc1)N(C)C` (stereo not drawn) as the compound, how does the Potency read?
**A.** inactive

**Q.** For `CCCCOC(=O)[C@@H](C)Oc1ccc(Oc2ccc(C#N)cc2F)cc1`, which Potency is on record?
**A.** inactive

**Q.** For `NC(=O)O`, which Potency is on record?
**A.** inactive

**Q.** Which Potency does the source give for `CCCSP(=O)(OCC)Oc1ccc(Br)cc1Cl` (stereo not drawn) here?
**A.** inactive

**Q.** Which Potency does the source give for `COC(=O)c1c(C(F)F)nc(C(F)(F)F)c(C2=NCCS2)c1CC(C)C` here?
**A.** inactive

**Q.** With `C#C[C@]1(O)C=C[C@H]2[C@@H]3CCC4=CC(=O)CC[C@@H]4[C@H]3CC[C@@]21CC` as the compound, how does the Potency read?
**A.** inactive

**Q.** With `COc1ccc(C(=O)N2CCCC2=O)cc1` as the compound, how does the Potency read?
**A.** inactive

**Q.** For `ClC(Cl)C(Cl)Cl`, which Potency is on record?
**A.** inactive

**Q.** With `O=[N+]([O-])c1ccc(CBr)cc1` as the compound, how does the Potency read?
**A.** 24.2 µM (active)

**Q.** For `CCN(CC)C(=O)[C@@H]1C=C2c3cccc4[nH]cc(c34)C[C@H]2N(C)C1`, which Potency is on record?
**A.** inactive

**Q.** With `COC(=O)C1=CCCN(C)C1` as the compound, how does the Potency read?
**A.** inactive

**Q.** Which Potency does the source give for `CCC1(c2ccccc2)C(=O)N=C(O)NC1=O` (stereo not drawn) here?
**A.** inactive

**Q.** For `CNNC`, which Potency is on record?
**A.** inactive

**Q.** For `CNC(=O)Oc1c(C(C)(C)C)cc(C)cc1C(C)(C)C`, which Potency is on record?
**A.** inactive

**Q.** For `Cc1ncc(CNC(=O)N(CCCl)N=O)c(N)n1`, which Potency is on record?
**A.** inactive

**Q.** Which Potency does the source give for `CCC#N` here?
**A.** inactive

**Q.** Which Potency does the source give for `O=[N+]([O-])c1ccc2c3c(cccc13)CC2` here?
**A.** inactive

**Q.** Which Potency does the source give for `CC1CCCCC1NC(=O)Nc1ccccc1` (stereo not drawn) here?
**A.** inactive
